Compound activity: PubChem, National Center for Advancing Translational Sciences (NCATS)
Shown are actives, neighbours in structure and some others; about 7.6% of the full set was active somewhere.
KB-V1 MDR tox – KB-V1 MDR subline cytotoxicity; KB-V1 MDR cells viability, CellTiter-Glo, 72 h; actives 3.4% (n = 400,000); Potency, µM (top dose mostly 46.1 µM), hits mostly cytotoxic; also: nearly all actives have a fitted effect of over 60% in size
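Potencies derive from concentration-effect curves fitted to normalized luminescence (CellTiter-Glo) of KB-V1 cells treated for 72 h at 37 degrees C in phenol-red-free DMEM containing 10% FBS.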
SW480 rerep – inducers of DNA re-replication in SW480 colon cancer cells; SW480 DNA re-replication, Hoechst DNA content imaging, 48 h; Potency, µM (highest dose often 46.1 µM), hits mostly activators; actives 1.8% (n = 340,000); AID 624297; also: nearly all actives have a fitted effect of over 55% in size
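Treated cells incubate 48 hr (37 C, 5% CO2), are stained 40 min with Hoechst, and nuclear fluorescence is enumerated; a rise in nuclei with high DNA signal marks re-replication.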
KCNH2 WT inh – inhibitors of human wildtype KCNH2 potassium channel; U2OS, BacMam KCNH2, thallium flux FluxOr; active compounds read low; activity change, % at 1.84 µM; actives 0.37% (n = 340,000); AID 720551;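 active = maximum activity change below -70%; inconclusive = maximum activity change between -70% and -50%; inactive = maximum activity change above -50%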
Target sequence (Q12809 whole entry, looked up): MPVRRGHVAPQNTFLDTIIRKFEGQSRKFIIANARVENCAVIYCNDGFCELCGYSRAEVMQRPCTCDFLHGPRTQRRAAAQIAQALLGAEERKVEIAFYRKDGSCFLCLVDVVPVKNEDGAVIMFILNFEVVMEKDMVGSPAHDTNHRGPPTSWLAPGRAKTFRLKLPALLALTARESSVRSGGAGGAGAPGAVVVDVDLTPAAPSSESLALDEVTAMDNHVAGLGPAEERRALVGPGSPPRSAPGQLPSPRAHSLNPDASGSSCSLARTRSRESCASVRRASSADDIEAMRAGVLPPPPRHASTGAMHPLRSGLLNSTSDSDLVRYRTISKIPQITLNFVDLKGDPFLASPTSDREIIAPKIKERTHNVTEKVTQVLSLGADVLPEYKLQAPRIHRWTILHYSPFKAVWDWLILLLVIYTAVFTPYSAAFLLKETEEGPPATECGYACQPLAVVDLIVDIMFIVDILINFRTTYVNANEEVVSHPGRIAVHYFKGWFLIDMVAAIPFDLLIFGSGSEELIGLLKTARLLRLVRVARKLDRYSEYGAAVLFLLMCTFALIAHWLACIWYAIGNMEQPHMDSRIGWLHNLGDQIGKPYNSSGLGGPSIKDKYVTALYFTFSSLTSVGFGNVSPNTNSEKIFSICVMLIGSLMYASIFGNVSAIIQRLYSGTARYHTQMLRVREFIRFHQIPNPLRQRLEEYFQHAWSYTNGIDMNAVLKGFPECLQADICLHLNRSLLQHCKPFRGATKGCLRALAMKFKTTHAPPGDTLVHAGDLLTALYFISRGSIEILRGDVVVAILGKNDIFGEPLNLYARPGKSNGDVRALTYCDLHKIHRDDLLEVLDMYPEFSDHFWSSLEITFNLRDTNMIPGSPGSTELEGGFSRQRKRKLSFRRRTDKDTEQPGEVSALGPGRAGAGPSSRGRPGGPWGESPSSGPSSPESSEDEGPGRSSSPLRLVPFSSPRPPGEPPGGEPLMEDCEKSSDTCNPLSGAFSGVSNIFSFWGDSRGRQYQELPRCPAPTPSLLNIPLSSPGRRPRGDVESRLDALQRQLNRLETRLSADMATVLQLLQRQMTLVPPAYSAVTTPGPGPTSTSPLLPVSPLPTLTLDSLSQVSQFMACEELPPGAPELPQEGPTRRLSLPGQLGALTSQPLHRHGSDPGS
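U2OS cells transduced with wild-type KCNH2 virus are loaded with FluxOr dye for 45 min, and thallium flux is measured in kinetic reads before and after stimulation buffer. Rate constants are normalized to DMSO controls.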
KCNH2 3.1 block – blocks the human KCNH2 3.1 channel isoform; actives 0.95% (n = 340,000); activity change, % (tested at about 1.8 µM); U2OS KCNH2 3.1, thallium flux FluxOr; active compounds read low;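 active = maximum activity change below -70%; inconclusive = maximum activity change from -70% to -50%; inactive = maximum activity change above -50%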;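 also: thallium influx rate constant from kinetic fluorescence after stimulation buffer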
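Virally transduced U2OS (3.1 isoform, 4 h infection in dark at RT) → overnight 37 C → FluxOr + Red40 in HBSS/HEPES, 45 min → stimulation buffer, 2 min kinetic read → rate constant vs DMSO controls.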
MCF10A rereplic – DNA re-replication induction in MCF 10a cells. actives 2.9% (n = 350,000). AID 624296. MCF 10A DNA re-replication, Hoechst nuclear intensity, 48 h. Potency, µM (series often up to 46.1 µM), usual class: activators; also: nearly all actives have a fitted effect of over 50% in size
KB-3-1 tox – KB-3-1 parental cell cytotoxicity; KB-3-1 viability, CellTiter-Glo ATP luminescence, 72 h; Potency, µM (top dose mostly 46.1 µM), most hits filed as cytotoxic; actives 1.4% (n = 400,000); AID 1347075; also: nearly all actives have a fitted effect of over 60% in size
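Parental KB-3-1 adenocarcinoma cells in phenol-red-free DMEM with 10% FBS were pin-treated with compounds at several concentrations, incubated 72 h at 37 °C, and viability read by CellTiter-Glo luminescence; concentration-effect curves were fitted after normalization.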
Numbers stand for hits; – = inactive; ? = inconclusive; · = no result shown. Unless noted, calls follow the shape of the dose curve; as a rule, active = well fitted curve in the direction sought with a large enough effect; inconclusive = small, poorly fitted or top-dose-only effect, or another doubt; inactive = no such curve, though single readings can be large; an effect the other way counts as inactive or inconclusive.

SMILES | KB-V1 MDR tox | SW480 rerep | KCNH2 WT inh | KCNH2 3.1 block | MCF10A rereplic | KB-3-1 tox
O=C(Nc1cc(Cl)ccc1N1CCCC1)C1=NN(c2ccccc2)C(=O)CC1 | – | – | – | – | ? | –
CCN(CC)c1cc(C)c2cc(NC(=O)c3ccc(Br)o3)ccc2n1 | ? | ? | – | ? | 9.2µM | ?
CC(OC(=O)CCCNC(=O)c1ccc(Cl)cc1)C(=O)N(C)Cc1ccccc1 (configuration not stated) | ? | – | – | – | – | –
OC(CN1CCOCC1)CN(c1ccccc1)c1ccccc1 (configuration not stated) | 15µM | – | – | – | – | –
CCOC(=O)c1c(C)[nH]c(-c2csc(N)n2)c1C | – | ? | – | – | 16µM | ?
c1ccc2[nH]c(CSc3ncnc4c3oc3ccccc34)nc2c1 | 4.6µM | – | – | – | ? | ?
CC1(C)CC2c3cccc(C(=O)O)c3C(=O)N2c2c1ccc1ccccc21 (configuration not stated) | – | ? | – | – | – | –
c1ccc2c(c1)c1c(c3ccccc32)CN2CCCC2C1 (configuration not stated) | 16.4µM | 18.4µM | – | – | ? | ?
Cc1cccn2c(=O)c(C=O)c(N3CCSCC3)nc12 | – | 5.8µM | – | – | – | –
CSc1cccc(NC(=O)COc2ccccc2C)c1 | – | – | – | – | – | –
Cc1ccc2nc(-c3cccc(N)c3)[nH]c2c1 | – | – | – | – | – | ?
Cc1ccc(N(C(=O)c2nsc(Cl)c2Cl)C(C(=O)NC2CCCC2)c2ccc(O)cc2)cc1C (configuration not stated) | – | – | – | – | – | ?
O=C(O)CSc1cc(C(F)(F)F)nc(-c2ccccn2)n1 | – | – | – | – | – | –
COc1ccccc1C(=O)c1c(C)c(CCC#N)n2ccccc12 | – | – | – | – | – | –
CCc1cccc2c1Sc1ccccc1CC2N1CCNCC1 (configuration not stated) | 13µM | – | – | -77 | ? | ?
Cc1ccc(-c2cn3c(n2)sc2cc(C(=O)NCCCN4CCCCCC4)ccc23)cc1 | – | · | · | · | · | –
CN(C)c1ncnc2c1C(c1ccccc1)C(C)(C)O2 (configuration not stated) | 18µM | – | – | · | – | –
O=C/C(=C\Nc1ccccn1)c1nc2cc(Cl)ccc2o1 | – | – | – | – | 16µM | –
CC1(C)C(O)=C(c2nc3ccccc3[nH]2)C(=N)N1c1ccccc1 | ? | 9.2µM | – | – | ? | ?
COc1ccc(OC)c(/C=C/c2cc3ccccc3cn2)c1 | – | · | · | · | · | 5.17µM
Cc1ccc2c(/C=C/c3ccc(N(C)C)cc3)c(C)cnc2c1 | – | · | · | · | · | ?
Cc1ccc(NC(=O)Cn2c(=O)n(Cc3ccc(F)cc3)c(=O)c3cccnc32)cc1C | – | · | · | · | · | –
COc1ccnc(-n2cccc2C#N)c1C#N | – | ? | – | – | – | –
COC(=O)[C@]12CCCCC=C1N(Cc1ccc3c(c1)OCO3)C(=O)[C@H](CC(=O)N1CCC(c3ccccc3)CC1)C2 | – | · | · | · | · | –
CCOc1ccccc1NC(=O)CN(c1ccc(OC)c(OC)c1)S(=O)(=O)c1ccc(C)cc1 | – | · | – | -108 | · | –
SMILES | KB-V1 MDR tox | SW480 rerep | KCNH2 WT inh | KCNH2 3.1 block | MCF10A rereplic | KB-3-1 tox
CCCC(=O)N(C)c1ccc(/C=C2\C=Cc3ccccc32)cc1 | – | · | · | · | · | ?
CCC(C(=O)NCc1ccco1)N(C(=O)CNS(=O)(=O)c1ccccc1)C1CCCCC1 (configuration not stated) | ? | – | – | – | 4.1µM | –
O=C(Cn1c(COc2ccccc2)nc2ccccc21)Nc1cc(Cl)ccc1Cl | 23µM | – | – | – | – | ?
O=C(OCc1ccco1)c1cccnc1 | – | ? | – | – | 13µM | –
O=C(NCCC1=CCCCC1)C1CCC(CNc2nc(=S)[nH]c3ccccc23)CC1 (configuration not stated) | 21µM | – | – | – | 26µM | ?
CN1CCCC1CCNc1ncnc2ccc(-c3ccc4c(c3)OCO4)cc12 (configuration not stated) | ? | · | · | · | · | –
CCCCNC1C(CC)C(CCC)C(C#N)(C#N)C1(C#N)C#N (configuration not stated) | ? | ? | – | – | 20.6µM | ?
N=c1c(C(=O)NCc2ccc(F)cc2)cc2c(=O)n3ccccc3nc2n1Cc1cccnc1 | ? | ? | – | – | 5.8µM | –
CC1=C(C(=O)Nc2ccccc2)C(c2cccs2)n2nc(SCc3ccccc3F)nc2N1 (configuration not stated) | – | · | · | · | · | –
Cc1ccc(/C=N/c2sc(Cc3ccccc3)c(C)c2C(N)=O)o1 | ? | – | – | – | ? | ?
COc1ccc(N(C(=O)c2cnccn2)C(C(=O)NC2CCCCC2)c2ccc(Cl)cc2)cc1 (configuration not stated) | – | – | – | – | – | –
CCOC(=O)Cn1cnc2c(nnn2-c2cccc(Cl)c2)c1=O | – | – | – | – | – | –
O=C(OCC(=O)N1CCOCC1)c1ccc2[nH]c3c(c2c1)CCCC3 | – | ? | – | – | – | ?
O=Cc1sc([O-])nc1-[n+]1ccc2ccccc2c1 | – | – | – | – | – | –
Cc1ccc(-c2cc(C(F)(F)F)c(C#N)c(SCCC#N)n2)o1 | – | 9.2µM | – | – | ? | –
O=C(NCc1nnnn1-c1ccc(F)cc1)c1ccc(S(=O)(=O)N2CCOCC2)cc1 | – | · | – | – | · | –
C#CCN1c2ccccc2Sc2cccnc21 | – | ? | – | – | – | ?
O=C(O)COc1ccc2c(c1)O/C(=C\c1cccs1)C2=O | – | 16.4µM | – | – | ? | –
CCOC(=O)C1=CCN(S(=O)(=O)c2cccc(Cl)c2)C1c1cccc(F)c1 (configuration not stated) | ? | · | · | · | · | –
Cc1ccc(-c2c(C(=O)N/N=C/c3c[nH]c4ccccc34)nnn2-c2nonc2N)cc1 | – | – | – | – | – | –
COc1cccc(N2CCN(c3ccc(S(=O)(=O)N4CCN(C)CC4)cc3[N+](=O)[O-])CC2)c1 | ? | – | – | – | ? | ?
CN1CCc2nc3sc(C(=O)NCc4ccccc4)c(N)c3cc2C1 | – | – | – | – | 18.4µM | –
O=C(Nc1cc(S(=O)(=O)Nc2ccc(Cl)cc2)ccc1O)c1ccc(S(=O)(=O)N2CCCCCC2)cc1 | – | – | – | – | ? | –
CC1CCN(C(=O)COC(=O)c2cc(Cl)cc(Cl)c2N)CC1 | – | – | – | – | – | –
